Measured values from PubChem BioAssay AID951 (NMMLSC, 2007).
Out of some 190,000 compounds screened, about 140 (0.074%) were called active. No stated cut-off is given here; in the data, active means inhibition above about 40%. What follows is part of a selection rich in actives, with near analogues and random picks from the rest.

These compounds were tested against Bcl-2-like protein 10 (Homo sapiens) (UniProt Q9HD36) (assay: Bcl-B and Bim peptide interaction disruptors – biochemical, multiplexed, human Bcl-2 family, primary screen (AID 951;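 further: 0% = tracer peptide without compound and 100% = reference inhibitor peptide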)). Conditions: bead-based flow cytometry, Bim peptide-Bcl-B binding; at 10 µM; active compounds read high.
Bcl-2-like protein 10 (Homo sapiens), sequence (Q9HD36 whole entry, looked up): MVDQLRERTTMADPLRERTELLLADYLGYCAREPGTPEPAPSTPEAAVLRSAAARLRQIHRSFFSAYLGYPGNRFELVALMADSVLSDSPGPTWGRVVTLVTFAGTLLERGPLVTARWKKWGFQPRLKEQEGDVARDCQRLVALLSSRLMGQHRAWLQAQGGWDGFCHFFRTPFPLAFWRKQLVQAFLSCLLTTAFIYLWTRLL

Row | Compound | inhibition
1 | O=C(NCC1CCCO1)C1CCN(C2CCN(C(=O)C3CCCCC3)CC2)CC1 (centres undefined) | 0% (inactive)
2 | C/C(=N/NC(=O)CSc1ccccn1)c1ccc([N+](=O)[O-])cc1 | -2% (inactive)
3 | CCOc1ccccc1/C=N/NC(=O)CNC(=O)COc1ccccc1 | 74% (active)
4 | COc1cc(NC(=O)c2ccc3c(c2)OCO3)ccc1NC(=O)c1cccs1 | 2% (inactive)
5 | O=C(NC(=S)NC1CCSC1=O)c1ccccc1F (centres undefined) | -3% (inactive)
6 | NC(=O)Cn1nc([N+](=O)[O-])nc1Oc1ccc(Br)cc1 | -1% (inactive)
7 | COc1ccc(-n2cc(CNC3CCOCC3)c(-c3cccc(F)c3)n2)cc1 | -5% (inactive)
8 | CC(C)(C)NC(=O)NC(=O)CN1CCC(Cc2ccccc2)CC1 | -1% (inactive)
9 | CN(C)c1ccc(C(=S)N2CCN(C(=S)Nc3ccc(Cl)cc3)CC2)cc1 | -6% (inactive)
10 | O=C(COc1ccccc1[N+](=O)[O-])NC1CC1 | -4% (inactive)
11 | Cc1cccc(C(=O)OC(C)CN2CCN(C)CC2)c1 (centres undefined) | -4% (inactive)
12 | Fc1ccccc1N=C1Nc2cccc3cccc1c23 | -4% (inactive)
13 | Cc1ccc(C(=O)Nc2ccc(C)c(S(=O)(=O)N(C)C)c2)s1 | 0% (inactive)
14 | CC(NC(=O)COC(=O)c1ccc2c(c1)OCO2)c1ccccc1 (centres undefined) | 0% (inactive)
15 | CCCN(CCC)c1c([N+](=O)[O-])c(=O)oc2ccccc12 | 32% (inactive)
16 | O=C(NCCCn1ccnc1)C(=O)c1cn(CC(=O)N2CCCCCC2)c2ccccc12 | 0% (inactive)
17 | Cc1nc2ccccc2n1CC(=O)N/N=C/c1cccs1 | -6% (inactive)
18 | CC(=O)NC(CC(=O)O)c1ccc(F)cc1 (centres undefined) | -4% (inactive)
19 | CC(=O)Nc1cccc([N+](=O)[O-])c1 | -4% (inactive)
20 | CCCCN1C(=O)c2ccc(C(=O)Nc3ccc(S(=O)(=O)N(C)C)cc3)cc2C1=O | 0% (inactive)
21 | CC(=O)NS(=O)(=O)c1ccc(NC(=S)NC(=O)C(C)(C)C)cc1 | -4% (inactive)
22 | COc1ccccc1N1CCN(CC(=O)NC(=O)NCc2ccco2)CC1 | -9% (inactive)
23 | CC(C)NC(=O)/C(C#N)=C\c1ccc(N(C)C)c(Br)c1 | -2% (inactive)
24 | Cc1ccc(C(=O)N/C(=C/c2cccnc2)C(=O)O)cc1 | -7% (inactive)
25 | CS(=O)(=O)c1ccc2nc(NC(=O)c3ccc(Cl)nc3)sc2c1 | -2% (inactive)

Row | Compound | inhibition
26 | CCC1(CC)NC(=O)N(Cc2nc3ccccc3s2)C1=O | -3% (inactive)
27 | Cc1ccc(C2=NN(C(=O)CSc3nc(N)cc(N)n3)C(c3ccco3)C2)cc1 (centres undefined) | -27% (inactive)
28 | S=c1nc(C23CC4CC(CC(C4)C2)C3)nc2sccn12 | 2% (inactive)
29 | CN(C)N(C)C(=O)C(O)(c1ccccc1)c1ccccc1 | -2% (inactive)
30 | Cc1cc(Cl)ccc1OCc1nc(-c2ccncc2)no1 | -5% (inactive)
31 | Cc1cccc(C(=O)N2CCC(c3nc4ccccc4s3)CC2)c1 | -2% (inactive)
32 | N=C1C(c2nc3ccccc3[nH]2)=C(O)CN1NC(=O)c1c[nH]c2ccccc12 | -2% (inactive)
33 | CC(C)(C)c1ccc(/C=C2\SC(=O)N=C2N)cc1 | -3% (inactive)
34 | O=C(COC(=O)Cc1ccc(Br)cc1)Nc1c(F)c(F)c(F)c(F)c1F | -7% (inactive)
35 | CCNC(=O)CC1C(=O)N(c2ccc(F)cc2)C(=O)N1Cc1cccs1 (centres undefined) | -6% (inactive)
36 | O=C(Nc1ccc(Br)cn1)c1ccc([N+](=O)[O-])cc1Cl | -6% (inactive)
37 | O=C(CP(=O)(c1ccccc1)c1ccccc1)N1CCOCC1 | -6% (inactive)
38 | COc1ccc2c(c1)CC[C@@H]1[C@@H]2CC[C@]2(C)C(=O)CC[C@@H]12 | -3% (inactive)
39 | COc1cc(C(=O)N[C@@H](C)C(=O)NCc2ccco2)cc(OC)c1OC | 1% (inactive)
40 | COc1cccc(-c2ccc(C#N)c(SCC(=O)NCCc3ccc(Cl)cc3)n2)c1 | -12% (inactive)
41 | OCCC1CN(Cc2cccn2-c2nccs2)CCN1CCc1ccccc1 (centres undefined) | -1% (inactive)
42 | CC(NC(=O)c1cccc2ccccc12)c1ccc2c(c1)CCCC2 (centres undefined) | 6% (inactive)
43 | CSCc1cc(N(C)C)nc(SCc2ccc(Cl)cc2Cl)n1 | 69% (active)
44 | c1ccc2c(c1)CSc1sccc1C2=C1CCNCC1 | -4% (inactive)
45 | O=C(O)c1ccc(NS(=O)(=O)c2ccc3c(c2)C(=O)c2cc(S(=O)(=O)Nc4ccc(C(=O)O)cc4)ccc2-3)cc1 | -6% (inactive)
46 | COc1ccc(-c2nn(-c3ccccc3)cc2/C=C\C(=O)N2CCOCC2)cc1[N+](=O)[O-] | -1% (inactive)
47 | CCOc1ccc(NC(=O)CN(C)CC(=O)NC(C)c2ccccc2)cc1OCC (centres undefined) | -4% (inactive)
48 | COC(C(=O)NCc1ccccc1C)c1ccccc1 (centres undefined) | -11% (inactive)
49 | COC(=O)c1ccc(C(NC(=O)OCc2ccccc2)/C(C)=C/[C@@H](C)C(=O)NCc2ccc(OC)c(OC)c2)cc1 (some centres undefined) | -7% (inactive)
50 | CN1CCN(C(=O)CCc2ncc(C(F)(F)F)cc2Cl)CC1 | -8% (inactive)

Row | Compound | inhibition
51 | O=C(CCC1CCCN(Cc2ccc(O)c(Cl)c2)C1)NCc1ccccc1F (centres undefined) | -1% (inactive)
52 | O=C(CC(NC(=O)c1ccccc1)c1ccccc1)Nc1ccc(F)c(F)c1 (centres undefined) | -6% (inactive)
53 | COc1cc(C2/C(=C(\O)c3ccc4c(c3)CC(C)O4)C(=O)C(=O)N2Cc2ccco2)ccc1O (centres undefined) | 1% (inactive)
54 | CC1CCc2sc(C(=O)N/N=C/C3CCCCC3)cc2C1 (centres undefined) | -6% (inactive)
55 | CCOc1ccc2nc(NC(=O)c3cc([N+](=O)[O-])ccc3N3CCOCC3)sc2c1 | -3% (inactive)
56 | Cc1ccccc1-n1nc(SCC(=O)O)sc1=S | 43% (active)
57 | O=C(CCC(=O)c1cccs1)NC1CCCCCC1 | -1% (inactive)
58 | CC(C)(C)NC(=O)COC(=O)c1cc(Cl)ccc1[N+](=O)[O-] | 0% (inactive)
59 | O=C(CSc1nn(-c2ccc(F)cc2)c(=S)s1)NC1CCS(=O)(=O)C1 (centres undefined) | -1% (inactive)
60 | Cc1ccc(S(=O)(=O)N2CCOCC2)cc1C(=O)OC1CCCCC1=O (centres undefined) | -7% (inactive)
61 | CC1=NN(C(=O)CCCc2ccccc2)C(O)(C(F)(F)F)C1 (centres undefined) | -2% (inactive)
62 | O=[N+]([O-])c1cccc(/C([O-])=C(/C(=S)Nc2ccccc2F)[n+]2ccccc2)c1 | -16% (inactive)
63 | O=C(c1ccc(Cl)c([N+](=O)[O-])c1)N1CCN(c2ccccc2)CC1 | -4% (inactive)
64 | OCC1(Cc2ccccc2C(F)(F)F)CCN(Cc2cccc3cnccc23)CC1 | 0% (inactive)
65 | CS(=O)(=O)Nc1cccc(-c2cn3ccccc3n2)c1 | -2% (inactive)
66 | CCCC1NC(=S)NC(C)=C1C(C)=O (centres undefined) | -2% (inactive)
67 | Nc1nnnn1CC(=O)N/N=C/c1ccc(-c2cccc(Cl)c2)o1 | -4% (inactive)
68 | CC(=O)NS(=O)(=O)c1ccc(NC(=O)C2C3C=CC(C3)C2C(=O)O)cc1 (centres undefined) | -5% (inactive)
69 | Cc1cccc(-n2c(SCC(=O)Nc3cccc(S(=O)(=O)NC4=NCCCCC4)c3)nc3ccccc3c2=O)c1C | -4% (inactive)
70 | Cc1ccccc1C(=O)OC1OC(=O)C(Cl)=C1Nc1ccccc1 (centres undefined) | -2% (inactive)
71 | CCOc1cc2[nH]c(=O)n(Cc3ccc(C(=O)NCCCN4CCCC4=O)cc3)c(=O)c2cc1OCC | -6% (inactive)
72 | COc1ccc(Br)cc1C(=O)Nc1cccc(C)c1C | -7% (inactive)
73 | Clc1ccc(CSc2nnc(/C=C/c3ccccc3)o2)c(Cl)c1 | -9% (inactive)
74 | NC(=O)c1ccccc1N=Cc1ccc2ccccc2c1 | -4% (inactive)
75 | COc1ccc(C(=O)NCC(=O)N/N=C/c2ccc([N+](=O)[O-])s2)cc1OC | -2% (inactive)

Row | Compound | inhibition
76 | CCCn1nc(C(=O)Nc2ccc3nc(C)sc3c2)c2ccccc2c1=O | -7% (inactive)
77 | CCN(CC)S(=O)(=O)c1ccc(N2CCCC2)c(NS(=O)(=O)c2cccs2)c1 | -5% (inactive)
78 | CCOc1cc(NC(=S)NCCCOC)c(OCC)cc1NC(=O)c1ccco1 | -11% (inactive)
79 | O=C(COC(=O)CNC(=O)c1ccccc1F)NCC(F)(F)F | -5% (inactive)
80 | CC(OC(=O)CNS(=O)(=O)/C=C/c1ccccc1)C(=O)Nc1ccc(S(=O)(=O)N2CCCC2)cc1 (centres undefined) | -8% (inactive)
81 | Cc1ccc(S(=O)(=O)NNC(=O)Nc2cccc3ccccc23)cc1 | 0% (inactive)
82 | O=C(Nc1ccc2c(c1)CCC2)c1ccc(Br)s1 | 0% (inactive)
83 | Cc1ccc(Nc2nc(CSc3nnc(-c4ccncc4)n3-c3ccccc3C)cs2)cc1 | -11% (inactive)
84 | Cc1cc(C(=O)N/N=C/c2ccc(O)c([N+](=O)[O-])c2)c(C)n1-c1ccc(F)cc1 | 10% (inactive)
85 | COc1ccc(C2OCC3(CO2)SC(=O)NC3=O)cc1OC (centres undefined) | -1% (inactive)
86 | O=C(N/N=C/c1ccco1)c1ccc(NC(=O)C2CC2)cc1 | -4% (inactive)
87 | O=C(CNC(c1ccccc1)c1ccccc1)Nc1ccc(F)cc1 | -8% (inactive)
88 | Cc1cccc(NC(=S)N(CCN(C)C)C(C)c2ccco2)c1 (centres undefined) | 0% (inactive)
89 | COc1ccc(/C=C2\SC(=S)N(CC(=O)NNC(=O)c3ccncc3)C2=O)cc1 | -1% (inactive)
90 | CNC(=O)C(=O)N/N=C/c1ccccn1 | 2% (inactive)
91 | CCOc1cc(N2CCOCC2)c(OCC)cc1NC(=O)c1cc(C)nc2ccccc12 | -6% (inactive)
92 | Cc1cc(Cl)c(S(=O)(=O)NCC2CCCO2)cc1OCC(N)=O (centres undefined) | 80% (active)
93 | Cn1c(-c2sccc2OCc2cccc(C(F)(F)F)c2)n[nH]c1=S | -24% (inactive)
94 | C=CCn1c(SCC(N)=O)nnc1-c1cc2c(s1)CCC(CC)C2 (centres undefined) | -12% (inactive)
95 | CCOC(=O)C(C)Oc1cccc2c(=O)n(CC(=O)NCCc3ccc(OC)c(OC)c3)ccc12 (centres undefined) | -3% (inactive)
96 | NC(=O)C[n+]1cccc(C(N)=O)c1 | -1% (inactive)
97 | Cn1c(SCC(=O)NC2CCCCC2)nnc1-c1ccc(N)cc1 | -4% (inactive)
98 | O=C(CSC1CC(=O)N(CCc2ccccc2)C1=O)Nc1ccc(Cl)cc1 (centres undefined) | -5% (inactive)
99 | O=[N+]([O-])c1ccc(N/N=C2/CCCCC2c2ccccn2)c([N+](=O)[O-])c1 (centres undefined) | -11% (inactive)
